Measurements as given in PubChem BioAssay (EPA / NIEHS).
The source made the active and inactive calls. Rule for the calls: active = hit-call score of the fitted dose curve at least 0.9, where 1 is the maximum; inactive = score below 0.9.

read-out: Interleukin-1 alpha (IL1a), IL1A (gene 3552); assay: BSK_BE3C_IL1a: BioMAP Diversity Plus: BE3C Assay for Interleukin-1 alpha (IL1a) Biomarker Activity (AID 2283016); conditions: primary human bronchial epithelial cells; actives raise or lower the signal
Procedure: BSK_BE3C is a cell-based, multiplexed-readout assay that uses bronchial epithelial cell, a human lung primary cell, with measurements taken at 24 hours after chemical dosing in a 96-well plate.BSK_BE3C_IL1a is an assay component measured in the BSK_BE3C assay. It measures IL-1a antibody related to regulation of gene expression using ELISA technology.Data from the assay component BSK_BE3C_IL1a was analyzed into 1 assay endpoint. This assay endpoint, BSK_BE3C_IL1a, was analyzed with bidirectional fitting relative to DMSO as the negative control and baseline of activity. Using a type of binding reporter, gain or loss-of-signal activity can be used to understand changes in the signaling as they relate to the gene IL1A. Furthermore, this assay endpoint can be referred to as a primary readout, because this assay has produced multiple assay endpoints where this one serves a signaling function. To generalize the intended target to other relatable targets, this assay endpoint is annotated to the cytokine intended target family, where the subfamily is interleukins.
The levels of cell surface (or secreted, indicated by the prefix "s") biomarker endpoints were measured by ELISA. Overt cytotoxicity to cells in confluent adherent cultures (all systems other than the BT system) was assessed by measuring total protein levels using sulforhodamine B (SRB) staining in parallel cultures at the time of biomarker measurements, indicated as SRB endpoints. For proliferation assays for adherent cell types, individual cell types are cultured at sub-confluence and relative cell numbers quantified by SRB staining at time points optimized for each system (48 h: 3C and CASM3C systems; 72 h: BT and HDF3CGF systems; 96 h: SAg system). SRB was performed by staining cells with 0.1% SRB after fixation with 10% TCA and reading wells at 560 nm.Viability and proliferation of PBMC (T cells) was quantified by Alamar Blue reduction for the SAg and BT systems. For PBMC viability (referred to as PBMC Cytotoxicity within the assay endpoint names), cells were plated (75,000/well in a 96-well plate) and then chemical samples added for 1 h before addition of activators, SEB and TSST-1 (20 ng/mL final concentration each). Cells were incubated for 90 h. Then, Alamar Blue (20 uL/well) (Invitrogen, Cat DAL1100) was added for 6 h, and the plates were read with a fluorescence microplate reader at 546/580 nm (excitation/emission). For PBMC proliferation, cells were plated and activated as above but incubated for only 16 h prior to addition of Alamar Blue. Plates were read after 6 h.

outcome, inactive:
C/C=C/c1ccc(OC)cc1
CCCCC(CC)COP(=O)(OCC(CC)CCCC)OCC(CC)CCCC (stereo not given)
CCCCCCCCCCCCCCCCO
C=CCCCCCCCCCCCC
CC(=O)[C@@]1(O)CC[C@H]2[C@@H]3CCC4=CC(=O)CC[C@]4(C)[C@H]3CC[C@@]21C
O=C1c2c(O)cccc2Cc2cccc(O)c21
O=[Si]=O
CC1(C)C(=O)NC(=O)N1CO
S=c1[nH]c2ccccc2s1
CC(COCC(C)OC(=O)c1ccccc1)OC(=O)c1ccccc1 (stereo not given)
CC(C)(O)c1ccc(CNC(=O)c2cccnc2Oc2ccc(F)cc2)cc1
CCCC(=O)O
c1ccc2occc2c1
CC(C)(C)c1ccccc1
Nc1nc(=S)c2[nH]cnc2[nH]1
CC(=O)S[C@H](C(=O)N[C@H]1Cc2ccccc2[C@H]2CCC[C@@H](C(=O)O)N2C1=O)C(C)C
Cn1cnc2c1c(=O)[nH]c(=O)n2C
CO[C@@H]1COCC[C@@H]1N[C@@H]1CC[C@@](C(=O)N2CCc3ncc(C(F)(F)F)cc3C2)(C(C)C)C1
O=C(O)c1[nH]n(-c2ccc(S(=O)(=O)O)cc2)c(=O)c1N=Nc1ccc(S(=O)(=O)O)cc1
C=CCc1ccc(OC)c(OC)c1
CCc1cc(C2=C(C(=O)O)N(c3ccccc3C(F)(F)F)S(=O)(=O)c3ccccc32)cc2c1OCO2
O=C(NS(=O)(=O)/C=C/c1cccs1)c1ccc(F)cc1Br
OCC(O)CO
CC(=O)CC(c1ccccc1)c1c(O)c2ccccc2oc1=O (stereo not given)
COC(=O)CCCC(=O)OC
NC=O
CN(C)CCCN(C)CCCN(C)C
Cc1cc(Cc2ccc(N)c(C)c2)ccc1N
OCC(CO)n1cnc(-c2ccc(F)cc2)c1-c1ccnc(Oc2ccccc2)n1
NC(=Nc1ccccc1)Nc1ccccc1
CC1=C(C)S(=O)(=O)CCS1(=O)=O
CCCCCCCCCC[N+](C)(C)[O-]
C#CC(O)C(CC)CCCC (stereo not given)

AC50, active:
O=C(N[C@@H](c1ccccc1)[C@@H]1CCCCN1)c1cccc(C(F)(F)F)c1Cl 36 µM
CCCCCCCCCCCCCCOS(=O)(=O)O 28.1 µM
Cc1ccc(-c2cc(C(F)(F)F)nn2-c2ccc(S(N)(=O)=O)cc2)cc1 33.3 µM
CN(C)CCCN1c2ccccc2Sc2ccc(Cl)cc21 31.1 µM
O=C1OC(c2ccc(O)cc2)(c2ccc(O)cc2)c2ccccc21 34.8 µM
Cc1c(C)c2c(c(C)c1O)CCC(C)(COc1ccc(CC3SC(=O)NC3=O)cc1)O2 (stereo not given) 29.3 µM
CCCCCCC(CCCCCCCCCCC(=O)OCC(COC(C)=O)OC(C)=O)OC(C)=O (stereo not given) 12.3 µM
